PABP FP inh – PABP poly(A) RNA binding inhibitors, primary screen, biochemical, fluorescence polarization, uHTS; Polyadenylate-binding protein 1 (Homo sapiens), P11940; inhibition, % at 35 µM; actives 1% (n = 290,000);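 further: calls also rest on retests at 20 µM and on dose response follow-up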
Target sequence (P11940 whole entry, looked up): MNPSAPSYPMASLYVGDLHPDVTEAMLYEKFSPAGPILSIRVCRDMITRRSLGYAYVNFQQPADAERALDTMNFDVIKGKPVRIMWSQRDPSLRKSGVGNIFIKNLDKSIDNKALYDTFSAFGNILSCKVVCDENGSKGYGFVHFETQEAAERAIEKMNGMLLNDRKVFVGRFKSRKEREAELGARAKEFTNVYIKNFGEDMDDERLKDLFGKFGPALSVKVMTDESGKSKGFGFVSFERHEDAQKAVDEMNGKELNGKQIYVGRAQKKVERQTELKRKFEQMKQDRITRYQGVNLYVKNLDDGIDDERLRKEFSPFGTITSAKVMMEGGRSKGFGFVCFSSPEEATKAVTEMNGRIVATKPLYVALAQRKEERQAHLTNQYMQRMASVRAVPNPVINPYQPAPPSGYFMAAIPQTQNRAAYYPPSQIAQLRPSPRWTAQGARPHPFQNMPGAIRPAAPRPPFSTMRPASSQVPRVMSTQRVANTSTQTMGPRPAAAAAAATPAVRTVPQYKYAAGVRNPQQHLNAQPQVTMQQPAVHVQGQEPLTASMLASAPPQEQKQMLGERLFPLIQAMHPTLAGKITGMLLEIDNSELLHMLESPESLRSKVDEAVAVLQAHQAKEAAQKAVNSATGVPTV
PABP1 MLLE inh – inhibitors of PABP1 MLLE–PAM2 peptide binding, primary screen, biochemical, fluorescence polarization, FITC-PAM2, GST-MLLE. Polyadenylate-binding protein 1 (Homo sapiens), P11940. inhibition, % at 20 µM. actives 0.36% (n = 360,000). AID 588489, 2011; in the data active means inhibition above about 35%, passing the limit was not always enough;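 further: plate controls were DMSO wells with GST-MLLE for no effect and wells lacking GST-MLLE protein for full effect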
M18AAP inhibitor – PfM18AAP inhibitors, malaria aminopeptidase, primary screen, biochemical, QFRET, recombinant enzyme; M18 aspartyl aminopeptidase (Plasmodium falciparum 3D7); H-Glu-NHMec fluorogenic cleavage; inhibition, % at 7.35 µM; actives 1.2% (n = 290,000); AID 1822, 2009;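 active means inhibition above the campaign mean inhibition over all tested compounds plus 3 SD, cut at about 28% in these data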;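 further: 0% = plate median of test compound wells and 100% = 2 mM ZnCl2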
PERK inh – block of dimerizer-induced PERK translation repression, primary screen, PERK inhibitor project, CHO PERK-DD cells, SEAP luminescence, HTS; inhibition, % at 5.6 µM; AID 1416, 2008; actives 0.17% (n = 220,000); Eukaryotic translation initiation factor 2-alpha kinase 3 (Homo sapiens), Q9NZJ5; CHO PERK-DD fusion, SEAP luminescence translation reporter;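 active means inhibition above the mean inhibition of all tested compounds plus 3 SD, set separately per screening campaign, cut at about 2.9% in these data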;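 further: PERK kinase domain activated by AP20187 dimerizer at 100 nM; 0% = DMSO with dimerizer and 100% = rapamycin at 8.4 µM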
eIF4E 4G PPI – eIF4E–eIF4G protein interaction inhibitors, primary screen, biochemical, uHTS, TR-FRET, eIF4GI fragment; actives 0.37% (n = 220,000); Eukaryotic translation initiation factor 4E (Mus musculus) + Eukaryotic translation …; TR-FRET eIF4E-eIF4GI(517-606) binding, 2 h; inhibition, % at 21.7 µM; AID 782, 2007;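 active means inhibition above about 30%, limit read from the data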;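 further: 0% = full FRET control wells and 100% = background wells lacking eIF4GI fragment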
eIF4H FP inh – human eIF4H binding inhibitors, primary screen, translation initiation inhibitor project, biochemical, uHTS, fluorescence polarization | actives 0.94% (n = 290,000) | eIF4H fluorescence polarization binding assay | inhibition, % at 35 µM | AID 2012, 2009;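 further: calls also rest on retests at 20 µM and on dose response follow-up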
* hit, by the source's call. Hits are enriched below; roughly 2.4% of the tested compounds scored in any of these assays. Unless noted, how the calls were made is not given here.

Screening COc1ccc2nc(NNC(=O)COc3ccccc3)sc2c1 returned PABP FP inh 11.3, PABP1 MLLE inh -34.0, M18AAP inhibitor 38.3*, PERK inh 1.9, eIF4E 4G PPI 1.4 and eIF4H FP inh 4.8.
For CC(C)Cc1nnc(NC(=O)c2ccc(S(=O)(=O)N3CCCC3)cc2)s1 the results were PABP1 MLLE inh 14.7.
CS(=O)(=O)/C(C#N)=C\c1cnc(S(=O)(=O)c2ccccc2)s1 was read as PABP FP inh -1.7, M18AAP inhibitor -284.6 and eIF4H FP inh -4.7.
Screening Nc1nc(=S)c2ncn(C3CCCCC3)c2[nH]1 returned PABP1 MLLE inh 38.2.
Screening CCOC(=O)C1=C(c2ccccc2)ON(C)C1c1ccccc1 (stereo unspecified) returned PABP FP inh -0.8, PABP1 MLLE inh 1.2, M18AAP inhibitor 7.7, PERK inh 0.5, eIF4E 4G PPI -0.7 and eIF4H FP inh 9.8.
`CC(=Nc1cccc(O)c1)c1sc2ccccc2c1O` gave PABP FP inh 28.7, PABP1 MLLE inh 16.8, M18AAP inhibitor 31.0*, PERK inh -0.1, eIF4E 4G PPI -6.5 and eIF4H FP inh 34.5.
Screening C[C@@H]1CN([C@@H](C)CO)C(=O)CCCn2nncc2CO[C@H]1CN(C)Cc1cccnc1 returned PABP1 MLLE inh 11.2.
For Cc1nc2ccc(N=NC3=C(O)CC(C)(C)CC3=O)cc2s1 the results were PABP FP inh -3.5, PABP1 MLLE inh -9.4, M18AAP inhibitor 11.6, PERK inh 1.4, eIF4E 4G PPI -0.5 and eIF4H FP inh -14.4.
Screening C=CCC(=O)N1CCCC(CCC(=O)NCc2ccccc2F)C1 (stereo unspecified) returned PABP FP inh -0.1, PABP1 MLLE inh -7.9, M18AAP inhibitor -0.4, PERK inh -0.1, eIF4E 4G PPI -1.2 and eIF4H FP inh -9.6.
Screening O=CNc1ccc2c3c(cccc13)-c1ccccc1-2 returned PABP1 MLLE inh 47.5*.
Screening CN1CCN(NC(=S)NC2CCCCC2)CC1 returned PABP FP inh 0.9*, PABP1 MLLE inh -12.4, M18AAP inhibitor -9.1, PERK inh 0.5, eIF4E 4G PPI 2.2 and eIF4H FP inh 86.6*.
`Cc1cc(C(=O)COC(=O)c2ccncc2)c(C)n1Cc1ccco1` gave PABP FP inh 8.1*, PABP1 MLLE inh -29.1, M18AAP inhibitor 7.9, PERK inh 0.0, eIF4E 4G PPI -5.3 and eIF4H FP inh 55.0*.
CCCCCCCCn1cnc2c(N)c(C)c(C)cc21 was read as PABP FP inh 5.4, PABP1 MLLE inh -4.4, M18AAP inhibitor 1.8, PERK inh -0.3, eIF4E 4G PPI 8.8 and eIF4H FP inh 3.1.
For CN1C(=O)N(C)c2ccc(C=O)c3cccc1c23 the results were PABP FP inh -7.8, PABP1 MLLE inh 58.1*, M18AAP inhibitor -6.5, PERK inh -0.1, eIF4E 4G PPI -6.2 and eIF4H FP inh inconclusive.
Screening O=C(NC(=S)Nc1ccc(S(=O)(=O)N2CCCC2)cc1)C1CC1 returned PABP FP inh 63.4*, PABP1 MLLE inh 14.4, M18AAP inhibitor 8.3, PERK inh 1.6, eIF4E 4G PPI -0.7 and eIF4H FP inh -8.4.
CCCc1nnc(NC(=O)CNc2ccc(F)cc2)s1 was read as PABP FP inh 2.0, PABP1 MLLE inh 0.9, M18AAP inhibitor 7.2, PERK inh 3.1*, eIF4E 4G PPI -13.9 and eIF4H FP inh 13.7.
Cc1nc(Cl)cc(N/N=C/c2ccc(O)cc2O)n1 was read as PABP FP inh 4.6, PABP1 MLLE inh 0.7, M18AAP inhibitor 31.1* and eIF4H FP inh -3.0.
CN(C(=O)Cn1cc(C(F)(F)F)ccc1=O)c1c(N)n(Cc2ccccc2)c(=O)[nH]c1=O was read as PABP FP inh 14.6, PABP1 MLLE inh -2.8, M18AAP inhibitor -4.4, PERK inh 2.3, eIF4E 4G PPI 1.2 and eIF4H FP inh 15.4.
CCOC(=O)N1CCC(N2Cc3cccc(C(=O)NC(C)c4ccc5c(c4)OCCO5)c3C2=O)CC1 (stereo unspecified) was read as PABP FP inh 6.9, PABP1 MLLE inh -3.5, M18AAP inhibitor 2.3, PERK inh -0.9, eIF4E 4G PPI 2.6 and eIF4H FP inh -3.3.
For Cc1cnc(CN2CCc3c([nH]c4ccccc34)C2CC(C)C)[nH]1 (stereo unspecified) the results were PABP FP inh 63.4*, PABP1 MLLE inh -38.3, M18AAP inhibitor 1.4, PERK inh 0.2, eIF4E 4G PPI -1.8 and eIF4H FP inh 19.9.
For Cc1ccc(NC(=O)C2C(c3ccccc3)C2(Cl)Cl)c(C)c1 (stereo unspecified) the results were PABP FP inh active, PABP1 MLLE inh 4.1, M18AAP inhibitor 1.3, PERK inh 1.1, eIF4E 4G PPI -7.2 and eIF4H FP inh inconclusive.
`CCn1c2ccc(C)cc2c2n[nH]c(=S)nc21` gave PABP FP inh 17.5, PABP1 MLLE inh 20.0, M18AAP inhibitor 8.7 and eIF4H FP inh 0.6.
COC(=O)C1=C(C)NC(=O)/C1=C\c1cccs1 was read as PABP FP inh -8.9, PABP1 MLLE inh 15.1, M18AAP inhibitor -4.9, PERK inh -0.3 and eIF4H FP inh -0.8.
Cc1cc2c(ncn2Cc2ccccc2)c([N+](=O)[O-])c1C was read as PABP FP inh 0.4, PABP1 MLLE inh -1.1, M18AAP inhibitor 0.9, PERK inh 0.5, eIF4E 4G PPI -5.2 and eIF4H FP inh -10.1.
For Cc1ccc(NC(=O)c2sc3nc4c(c(-c5ccco5)c3c2N)CCC4)cc1 the results were PABP FP inh 52.9*, PABP1 MLLE inh -9.5, M18AAP inhibitor 4.5, PERK inh -1.0, eIF4E 4G PPI 4.3 and eIF4H FP inh 82.0*.
Screening N#CC1=C2SCN(Cc3ccco3)CN2C(=O)CC1c1c(F)cccc1Cl (stereo unspecified) returned PABP FP inh 19.5, PABP1 MLLE inh -53.8, M18AAP inhibitor 18.9, PERK inh 0.5, eIF4E 4G PPI -1.2 and eIF4H FP inh 5.0.

Screens (PubChem)
